54 molecules from ChEMBL document CHEMBL4808148, “HDAC6 screening dataset using tau-based substrate in an enzymatic assay yields selective inhibitors and activators” (2021) can be followed below.

Several values for one entry are separate records, joined by “and”; a condition that tells them apart may be missing. Equal entries are not always repeated. The campaign covered roughly 5,600 compounds. About 390 (7%) showed an effect of 50% or more. The sample holds strong results, similar compounds and a random draw of the others, so the mix is not that of the screen.

Experiment [1] addresses T1, Protein deacetylase HDAC6 (Homo sapiens) (UniProt Q9UBN7).
T1 sequence (whole entry): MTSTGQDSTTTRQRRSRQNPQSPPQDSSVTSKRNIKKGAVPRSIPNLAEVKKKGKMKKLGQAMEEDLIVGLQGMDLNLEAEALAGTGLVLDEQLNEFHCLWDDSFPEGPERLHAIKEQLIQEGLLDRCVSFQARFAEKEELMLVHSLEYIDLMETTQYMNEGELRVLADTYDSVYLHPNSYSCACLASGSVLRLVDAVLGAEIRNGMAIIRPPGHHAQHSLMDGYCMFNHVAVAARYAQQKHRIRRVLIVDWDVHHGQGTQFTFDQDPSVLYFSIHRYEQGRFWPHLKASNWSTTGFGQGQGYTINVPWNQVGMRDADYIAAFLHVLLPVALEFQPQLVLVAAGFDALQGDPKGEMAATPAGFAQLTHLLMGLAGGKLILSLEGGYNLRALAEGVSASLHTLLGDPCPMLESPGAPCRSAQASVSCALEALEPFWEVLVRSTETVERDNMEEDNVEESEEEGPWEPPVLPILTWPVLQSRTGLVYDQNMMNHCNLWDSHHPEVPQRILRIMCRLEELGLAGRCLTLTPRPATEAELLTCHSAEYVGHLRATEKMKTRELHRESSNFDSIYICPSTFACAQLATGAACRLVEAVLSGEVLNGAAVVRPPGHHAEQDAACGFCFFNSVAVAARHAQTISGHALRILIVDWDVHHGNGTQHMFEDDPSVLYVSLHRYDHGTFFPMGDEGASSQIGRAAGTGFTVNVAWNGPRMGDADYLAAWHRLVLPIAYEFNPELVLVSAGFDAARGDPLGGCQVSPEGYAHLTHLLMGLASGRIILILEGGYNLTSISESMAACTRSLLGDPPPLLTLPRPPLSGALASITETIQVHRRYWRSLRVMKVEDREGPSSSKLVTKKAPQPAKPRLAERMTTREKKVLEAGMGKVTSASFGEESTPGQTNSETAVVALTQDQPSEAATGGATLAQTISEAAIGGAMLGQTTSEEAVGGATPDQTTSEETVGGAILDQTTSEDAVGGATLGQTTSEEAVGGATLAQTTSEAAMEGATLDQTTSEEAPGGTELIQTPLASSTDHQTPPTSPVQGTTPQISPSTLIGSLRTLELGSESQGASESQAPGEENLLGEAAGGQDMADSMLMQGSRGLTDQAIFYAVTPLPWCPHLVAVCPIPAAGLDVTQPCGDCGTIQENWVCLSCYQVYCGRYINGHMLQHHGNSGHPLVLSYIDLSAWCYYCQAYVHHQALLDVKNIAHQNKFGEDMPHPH
The note with it: at 10 µM.

In experiment [2] the target is Protein deacetylase HDAC6 (Homo sapiens) (UniProt Q9UBN7). The note with it: at 10 µM. The source holds these as a separate data set.

Take `Nc1ncnc2nc(-c3ccc(N4CCOCC4)nc3)cc(-c3cccc(Br)c3)c12`: the inhibition in experiment [1] amounted to 19.8%. On the same count and under the same terms, next, `CC(CN(C)C)CN1c2ccccc2Sc2ccccc21` (centres undefined): 30.9%; `O=C1NCCN1CCN1CCC(c2cn(-c3ccc(F)cc3)c3ccc(Cl)cc23)CC1`: 3.95%. For the molecule `CC(C)C[C@H](NC(=O)[C@@H](Cc1c[nH]c2ccccc12)NC(=O)[C@H](Cc1ccc(O)cc1)NC(=O)[C@H](CO)NC(=O)[C@H](Cc1c[nH]c2ccccc12)NC(=O)[C@H](Cc1c[nH]cn1)NC(=O)[C@@H]1CCC(=O)N1)C(=O)N[C@@H](CCCNC(=N)N)C(=O)N1CCC[C@H]1C(=O)NCC(N)=O`, the inhibition in experiment [1] stood at -2.71%.

As for `Cc1c(C2CCN(CCc3ccccc3)CC2)noc1-c1ccc(Cl)cc1`, in experiment [1], the inhibition was 5.51%. Take `CCc1cn([C@H]2C[C@H](O)[C@@H](CO)O2)c(=O)[nH]c1=O`: in experiment [1], the inhibition came out at -6.76%. As for `NC(N)=O`, in experiment [1], the inhibition is 5.48%. As for `CCCCCCCCCCCCCCC[C@@H](O)[C@@H](N)CO`, the inhibition in experiment [1] was 26%. Turning to Sodium stibogluconate, CHEMBL2079699, the inhibition in experiment [2] was found to be 0.83%. `c1ccc(-c2n[nH]c3c2oc2ccccc23)cc1`: the inhibition in experiment [1] was found to be 95%. Consider `Cc1ccccc1C(=O)c1ccc(Nc2ccc(Br)cc2N)cc1Cl`, for which the inhibition in experiment [1] was found to be 3.48%.

In the case of `CCOc1ccc(-n2c(C(C)N(Cc3cccnc3)C(=O)Cc3ccc(OC(F)(F)F)cc3)nc3ncccc3c2=O)cc1` (racemic), the inhibition in experiment [1] came out at 6.86%. For `N#Cc1cc(CN2CCC(Nc3ncnc4sc(Cl)cc34)CC2)ccc1F`, in experiment [1], the inhibition is 6.29%. As for `O=c1cc(-c2cccc3c2Sc2ccccc2S3)oc(N2CCOCC2)c1`, the inhibition in experiment [1] was 82.8%. For `O=C(Nc1ccccc1)Nc1ccc(-c2ccc(C(=O)[C@@H]3CCC[C@H]3C(=O)O)cc2)cc1`, the inhibition in experiment [1] was 4.7% and 12.5%. Same read-out and setting: next, `CNC(=O)c1ccc2cc(C3(O)CCn4cncc43)ccc2c1` (centres undefined): 25.9%; `O=C(Nc1cccc2cccnc12)c1ccc(N2C(=O)[C@@H]3[C@H](C2=O)[C@@H]2C=C[C@H]3C2)cc1`: 56.2%. Same read-out and setting: the value for `C[C@]12C=CC(=O)C=C1CC[C@@H]1[C@@H]2[C@@H](O)C[C@@]2(C)[C@H]1CC[C@]2(O)C(=O)CO` was 1.72%; that for `CNc1cc2c(Nc3cccc(Br)c3)ncnc2cn1` was 9.09%; that for `Cc1cc(Cn2cnc3c2C[C@@H](C(=O)O)N(C(=O)C(c2ccccc2)c2ccccc2)C3)ccc1N(C)C` was 17.5%.

With `Cn1nc(-c2ccc(C(F)(F)F)cc2)nc2c(=O)n(C)c(=O)nc1-2`, in experiment [1], the inhibition came out at 12.3%.

For the molecule `CN1C(=O)c2c(nn(Cc3ccc(-c4cccc(F)n4)cc3)c2Nc2ccccc2)N2C1=N[C@@H]1CCC[C@@H]12`, in experiment [1], the inhibition is -2.77%. On to `COc1ccc(-n2c(C)c([N+](=O)[O-])c3ccc(O)cc32)cc1`, for which the inhibition in experiment [1] is 12.7%. For the molecule `CC(C)Oc1ccc(Cc2ccc(NC3=NCCN3)cc2)cc1`, the inhibition in experiment [1] was determined as 64%.

Take `O=C(CCCCCN1C(=O)c2cccc3cccc(c23)C1=O)NO`: the inhibition in experiment [1] worked out at 100%. Consider `CC(C)(Sc1ccc(CCN(CCCCC2CCCCC2)C(=O)NC2CCCCC2)cc1)C(=O)O`, for which the inhibition in experiment [1] is 10.4%. Regarding `CCCCOC(=O)c1ccc(O)cc1`, the inhibition in experiment [1] is 86.8%. As for `COC(c1ccccc1)(c1ccccc1)[C@H](Oc1nc(C)cc(C)n1)C(=O)O`, the inhibition in experiment [1] is -8.71%. Consider NKP-1339, CHEMBL5308480, for which the inhibition in experiment [2] was found to be 34.9%. For Mangafodipir (trisodium), CHEMBL5308448, the inhibition in experiment [2] was 18%. The same measure, in the same setting: next, hemin, CHEMBL5308479: 56.4%. Turning to `COc1cc(C(C)=O)ccc1O`, in experiment [1], the inhibition is 8.46%. In the case of `O=c1c(O[C@@H]2O[C@H](CO)[C@H](O)[C@H](O)[C@H]2O)c(-c2ccc(O)c(O)c2)oc2cc(O)cc(O)c12`, the inhibition in experiment [1] was 28.9%.

Regarding `COc1ccc(OC)c(CN(C(C)=O)c2cc(F)ccc2Oc2ccccc2)c1`, the inhibition in experiment [1] came to 1.27%. On the same count and under the same terms, the value for `Cc1c(C)c2c(c(C)c1O)CCC(C)(C)O2` was 20.7%. As to `Cc1ccc(/C(=C\CN2CCCC2)c2cccc(/C=C/C(=O)O)n2)cc1`, the inhibition in experiment [1] worked out at -6.81%. Consider `CNc1nc(NCc2ccc(NS(C)(=O)=O)cc2Cl)cc(-c2ccccn2)n1`, for which, in experiment [1], the inhibition is 13.6%. With `O=C(O)CCN(O)C(=O)CCCCCCCCC1CC1`, in experiment [1], the inhibition turned out to be 37.2%. Consider `O=C(O)c1cccc(-c2noc(-c3ccccc3F)n2)c1`, for which, in experiment [1], the inhibition stood at 105%.

With `NS(=O)(=O)C#Cc1ccccc1`, the inhibition in experiment [1] worked out at -0.7%.

For the molecule `O=C(O)c1ccc(/C=C2/SC(=S)N(c3cccc(C(F)(F)F)c3)C2=O)cc1`, the inhibition in experiment [1] amounted to 4.63%. Still for that read-out and setting: the value for `O=c1[nH]nc2c3c(cccc13)N=C(CN1Cc3ccccc3C1)N2` was -8.46%; that for `NC(=O)c1cnc2[nH]ccc2c1N[C@H]1C2CC3CC1C[C@](O)(C3)C2` was 15.9%. The same measure, in the same setting: next, `CCCCC[C@H](O)/C=C/[C@@H]1[C@H]2C/C(=C/CCCC(=O)O)O[C@H]2C[C@H]1O`: 10.8%; `O=C(Nc1ccccc1)C12CC1/C(=N\O)c1ccccc1O2` (centres undefined): 16.1%; `O=c1cc(N2CCOCC2)nc2c3ccccc3ccn12`: 33.6%. On the same count and under the same terms, next, `O=C(NCC1(N2CCN(c3ccccc3)CC2)CCOCC1)c1cccnc1Sc1ccccc1`: 8.43%; `Cc1ccc(O)c(/N=N/c2ccccc2)n1`: 102%.

As for `O=c1c(O)c(-c2ccc(O)c(O)c2)oc2cc(O)ccc12`, the inhibition in experiment [1] is 97.4%. As to `COc1ccc(F)c(F)c1C(=O)c1cnc(NC2CCN(S(C)(=O)=O)CC2)nc1N`, in experiment [1], the inhibition stood at -5.57%. Still for that read-out and setting: the value for `O=C(Nc1ccc2c(O)cc(S(=O)(=O)O)cc2c1)Nc1ccc2c(O)cc(S(=O)(=O)O)cc2c1` was 45.9%; that for `CCCCCCN(CCCCCC)C(=O)Cc1c(-c2ccc(F)cc2)[nH]c2ccccc12` was 0.87%; that for `O=C(O)C[C@H]1CC[C@H](c2ccc(NC(=O)c3nnc(Nc4ccc(F)c(F)c4)o3)cc2)CC1` was 35.2%. Turning to `CCCCCCOc1ccccc1C(N)=O`, in experiment [1], the inhibition turned out to be 93.3%.

One may read the inhibition as the change of the read-out against control, counted positive when it falls.
